Compound activity deposited in PubChem BioAssay by National Center for Advancing Translational Sciences (NCATS).
The list is not random: actives were taken first. Their share in the collection is about 21%.
VP16 counter: VP16 counterscreen qHTS for inhibitors of ROR gamma transcriptional activity; AID 2546, 2010; Potency, µM (highest dose often 53.6 µM), for the others: at the top dose activity, negative = inhibition, hits mostly inhibitors; Drosophila S2 Gal4-VP16 UAS-luciferase, luminescence, 20 h; 310,000 compounds, 3.5% hits;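 note: Gal4-VP16 expression switched on by copper sulfate through the metallothionein promoter; potency is the fitted concentration of half-maximal effect; nearly all actives have a fitted effect of over 50% in size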
ELG1 DNA repair: qHTS screen for small molecules that inhibit ELG1-dependent DNA repair in human embryonic kidney (HEK293T) cells expressing luciferase-tagged ELG1 | Potency, µM (series often up to 46.1 µM), inactives show at the highest dose activity change, negative = inhibition, usual class: inhibitors | 330,000 compounds, 2.3% hits | AID 504467, 2011 | HEK293T ELG1-luciferase reporter, luminescence, 16 h; DNA damage induced by 5-fluorouridine; note: potency is the fitted concentration of half-maximal effect; nearly all actives have a fitted effect of over 55% in size
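DMSO vehicle served as the neutral condition. Each well held 2,000 cells given 5-fluorouridine plus compound; after 16 hr at 37 °C/5% CO2, ONE-Glo was added and luciferase measured 30 min later.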
IL-1B inflam inh: qHTS for Inhibitors of Inflammasome Signaling: IL-1-beta AlphaLISA Primary Screen; activity change, % at 57.5 µM; AID 743279, 2014; THP-1 LPS/ATP IL-1B secretion, AlphaLISA, 16 h; stronger effect = lower value; 360,000 compounds, 4.7% hits; in the data active = activity change below about -50%; inconclusive = mostly about -30% to -49%
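Secreted IL-1B measured by AlphaLISA bead assay after 16 h compound exposure of THP-1 cells; compounds (final up to 57.5 uM) added 1 h before LPS (250 ng/mL) and ATP (1.25 mM) stimulation; lower signal means less secretion.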
TDP1 cell CPT: qHTS for Inhibitors of human tyrosyl-DNA phosphodiesterase 1 (TDP1): qHTS in cells in presence of CPT; AID 686979, 2013; chicken DT40 Tdp1-/-;hTDP1 cells + 20 nM CPT, ATP luminescence, 48 h; 420,000 compounds, 12% hits; Potency, µM (titrated, usually from 46.2 µM), for the others: top-dose activity change, negative = growth inhibition, most hits filed as inhibitors; note: potency is the fitted concentration of half-maximal effect; nearly all actives have a fitted effect of over 55% in size
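Cell growth measured by CellTiter-Glo luminescence after a minimum 48 h, 37 C compound exposure with 20 nM CPT in Tdp1-knockout DT40 cells stably expressing hTDP1, seeded 400/well; qHTS titration format.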
RORgamma inh: qHTS for inhibitors of ROR gamma transcriptional activity; Nuclear receptor ROR-gamma (Mus musculus), P51450; Drosophila S2 Gal4-RORgamma UAS-luciferase reporter, 20 h; Potency, µM (doses to about 53.6 µM), inactives show at the top dose activity change, negative = inhibition, hits mostly inhibitors; 310,000 compounds, 5.4% hits; note: potency is the fitted concentration of half-maximal effect; nearly all actives have a fitted effect of over 60% in size
Target sequence (P51450 whole entry, looked up, the tested form may be a part): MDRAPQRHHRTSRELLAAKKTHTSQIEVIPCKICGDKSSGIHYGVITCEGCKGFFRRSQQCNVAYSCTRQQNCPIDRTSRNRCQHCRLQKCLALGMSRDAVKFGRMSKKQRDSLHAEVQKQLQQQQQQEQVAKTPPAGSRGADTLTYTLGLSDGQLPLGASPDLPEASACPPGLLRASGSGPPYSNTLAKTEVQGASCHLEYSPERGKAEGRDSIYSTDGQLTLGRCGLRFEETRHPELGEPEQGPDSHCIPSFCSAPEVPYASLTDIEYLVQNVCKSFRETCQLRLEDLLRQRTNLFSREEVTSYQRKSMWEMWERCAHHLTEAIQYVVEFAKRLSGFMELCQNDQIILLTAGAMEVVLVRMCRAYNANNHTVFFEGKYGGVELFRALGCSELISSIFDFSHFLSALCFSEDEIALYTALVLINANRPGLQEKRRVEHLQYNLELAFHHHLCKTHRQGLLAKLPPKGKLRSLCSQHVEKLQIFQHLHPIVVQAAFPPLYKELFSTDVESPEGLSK
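Compounds are pin-transferred onto Drosophila Schneider cells expressing a copper-inducible Gal4–ROR gamma transactivation domain fusion. After 1 hr, copper sulfate is added to 700 uM final; luciferase is read 20 hr later.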
TDP1 cell noCPT: qHTS for Inhibitors of human tyrosyl-DNA phosphodiesterase 1 (TDP1): qHTS in cells in absence of CPT. DT40 Tdp1-/- hTDP1 cells, no CPT, ATP luminescence, 48 h. Potency, µM (titrated, usually from 46.2 µM), inactives show at the top dose activity change, negative = growth inhibition, actives largely listed as inhibitors. 420,000 compounds, 15% hits. AID 686978, 2013; note: potency is the fitted concentration of half-maximal effect; nearly all actives have a fitted effect of over 55% in size
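Growth of hTDP1-complemented DT40 Tdp1-knockout cells is measured by ATP luminescence after at least 48 hr compound exposure at 37 °C, with DMSO substituting for the 20 nM CPT used in the parallel screen.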
* marks the source's active call; other numbers are inactive results; [ ] = remark or other dose. Unless noted, calls come from the whole dose curve; as a rule, active = well fitted curve in the direction sought with a large enough effect; inconclusive = small, poorly fitted or top-dose-only effect, or another doubt; inactive = no such curve, though single readings can be large; an effect the other way counts as inactive or inconclusive. % is set by controls: 0 for no effect and ±100 for the full control effect.

For Cc1sc(NC(=O)c2ccccc2F)c(CN2CCCCC2)c1C the results were VP16 counter -6%, ELG1 DNA repair inconclusive, IL-1B inflam inh -28, TDP1 cell CPT 21µM*, RORgamma inh 23% and TDP1 cell noCPT 23µM*.
Screening Cn1c(=O)n(C)c2cc(NS(=O)(=O)c3ccc(F)cc3)c(NCc3ccccc3)cc21 returned TDP1 cell CPT 9.2µM* and TDP1 cell noCPT 15µM*.
`O=C(Nc1cccc(N2CCC(NCc3cnn(-c4ccccc4)n3)CC2)c1)c1cccnc1` gave TDP1 cell CPT 14%[9.04 µM] and TDP1 cell noCPT inconclusive.
Screening COCCNC(=O)C1CCCN(Cc2cccc(C(F)(F)F)c2)CC1 (stereo not drawn) returned IL-1B inflam inh 20, TDP1 cell CPT 14% and TDP1 cell noCPT -4%.
For COc1cccc(-c2nnc(SC(C(=O)c3c[nH]c4ccccc34)c3ccccc3)n2C)c1 (stereo not drawn) the results were VP16 counter inconclusive, ELG1 DNA repair inconclusive, IL-1B inflam inh -27, TDP1 cell CPT 23µM*, RORgamma inh -21% and TDP1 cell noCPT inconclusive.
CCOC(=O)C1CCCN(S(=O)(=O)c2ccccc2)C1 (stereo not drawn) was read as VP16 counter -3%, ELG1 DNA repair 5%, IL-1B inflam inh -11, TDP1 cell CPT 3%, RORgamma inh 0% and TDP1 cell noCPT -6%.
For CCN1C(=O)C2(C(C#N)=C(N)Oc3n[nH]c(C(C)C)c32)c2ccccc21 (stereo not drawn) the results were VP16 counter -27%, ELG1 DNA repair 10%, IL-1B inflam inh -13, TDP1 cell CPT -24%, RORgamma inh -6% and TDP1 cell noCPT -27%.
`Cc1c(C(=O)Nc2ccc(S(=O)(=O)N(C)C3CCN(C)CC3)cc2)oc2ccccc12` gave ELG1 DNA repair 20%, IL-1B inflam inh -52*, TDP1 cell CPT 21µM* and TDP1 cell noCPT 18µM*.
For COc1ccc(-c2cn3nc(N4CCCC(C(=O)Nc5cc(C)cc(C)c5)C4)sc3n2)cc1 (stereo not drawn) the results were TDP1 cell CPT 8.2µM* and TDP1 cell noCPT 8.2µM*.
For COc1cc(C(=O)Nc2nnc(CC(C)(C)C)s2)cc(OC)c1OC the results were TDP1 cell CPT 13µM* and TDP1 cell noCPT inconclusive.
For Cc1cccc(Oc2nc(CN3CCOCC3)nc3sc4c(c23)CCCC4)c1 the results were VP16 counter inconclusive, ELG1 DNA repair inconclusive, IL-1B inflam inh inconclusive, TDP1 cell CPT inconclusive, RORgamma inh 11µM* and TDP1 cell noCPT inconclusive.
`CC(=O)C1CCC2C3CC(O)C4=CC(=O)CCC4(C)C3C(=O)CC12C` (stereo not drawn) gave IL-1B inflam inh -1, TDP1 cell CPT 14% and TDP1 cell noCPT 5%.
For CC(=O)Nc1ccc2c(c1)CCc1ccccc1-2 the results were VP16 counter -3%, ELG1 DNA repair inconclusive, IL-1B inflam inh 13, TDP1 cell CPT 11%, RORgamma inh 1% and TDP1 cell noCPT -2%.
For C/C(=N\NC(=O)c1cccc([N+](=O)[O-])c1)c1ccco1 the results were VP16 counter 12%, ELG1 DNA repair inconclusive, IL-1B inflam inh 14, TDP1 cell CPT -1%, RORgamma inh inconclusive and TDP1 cell noCPT 6%.
Screening Cc1ccc(S(=O)(=O)c2nnn3c2nc(N2CCC(C(N)=O)CC2)c2ccccc23)cc1 returned VP16 counter 0%, ELG1 DNA repair 3%, IL-1B inflam inh inconclusive, TDP1 cell CPT -1%, RORgamma inh 0% and TDP1 cell noCPT 17%.
O=C(NC(c1ccc(Cl)cc1)c1cc(Cl)c2cccnc2c1O)c1cccnc1 (stereo not drawn) was read as VP16 counter 0.71µM*, ELG1 DNA repair inconclusive, IL-1B inflam inh inconclusive, TDP1 cell CPT 5.2µM*, RORgamma inh 0.71µM* and TDP1 cell noCPT 4.1µM*.
For CC(C)CC(=O)Nc1nc2ccc(S(=O)(=O)N3CCOCC3)cc2s1 the results were VP16 counter 5%, ELG1 DNA repair inconclusive, IL-1B inflam inh 13, TDP1 cell CPT 13µM*, RORgamma inh 10% and TDP1 cell noCPT 21µM*.
`COc1ccc(Cl)c(Cn2c(NCCCN(C)C)nc3c2c(=O)n(C)c(=O)n3C)c1` gave VP16 counter 1%, ELG1 DNA repair 5%, IL-1B inflam inh 15, TDP1 cell CPT -24%, RORgamma inh 2% and TDP1 cell noCPT -26%.
S=C1NCC(c2ccccc2)S1 (stereo not drawn) was read as IL-1B inflam inh 5, TDP1 cell CPT -45% and TDP1 cell noCPT -21%.
`CN(C)c1ccc(/C=C/c2ccnc3ccccc23)cc1Br` gave TDP1 cell CPT 8.9µM* and TDP1 cell noCPT 7.1µM*.
`CCCCNCC(O)(c1ccc(Cl)cc1)c1ccc(Cl)cc1` gave VP16 counter -7%, ELG1 DNA repair -5%, IL-1B inflam inh -132*, TDP1 cell CPT 15µM*, RORgamma inh -16% and TDP1 cell noCPT 23µM*.
CCCCOC(=O)c1sc2nc(N3CCOCC3)c3c(c2c1N)CC(C)(C)OC3 was read as VP16 counter -10%, ELG1 DNA repair inconclusive, IL-1B inflam inh -3, TDP1 cell CPT -2%, RORgamma inh 30% and TDP1 cell noCPT -12%.
`CCc1ccc(CN(C)C(=O)c2cccc(S(=O)(=O)Nc3ccccc3OC)c2)cc1` gave ELG1 DNA repair inconclusive, IL-1B inflam inh -8, TDP1 cell CPT inconclusive and TDP1 cell noCPT inconclusive.
COc1ccc(CN2CCN(CC3CC3)CC2CCO)c(C)c1C (stereo not drawn) was read as ELG1 DNA repair 14%, IL-1B inflam inh -3, TDP1 cell CPT inconclusive and TDP1 cell noCPT -12%.
